In PubChem BioAssay AID743314 (Broad Institute, 2014):
Measured potencies and affinities stand elsewhere. Results filed as inconclusive are left out. Calls of active or inactive are those of the source.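 The calls were made as follows: active = fitted half-maximal concentration no higher than twice the top tested dose, in every repeat run; inconclusive = repeat runs disagree, poor fit, or flat partial inhibition; inactive = the rest.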

Biological target: Endoplasmic reticulum aminopeptidase 1 (Homo sapiens) (UniProt Q9NZ08)
Assay: inhibition of human ERAP1 enzyme activity – biochemical, cherry-pick, set 2, plate reader, dose response (AID 743314);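 also: 0% = neutral control wells and -100% = L-leucinethiol positive control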
Settings: Recombinant ERAP1, Leu-AMC fluorescence, 60 min; series mostly up to 11 µM; activity change, negative = inhibition: at the top concentration

Endoplasmic reticulum aminopeptidase 1 (Homo sapiens), sequence (Q9NZ08 whole entry, looked up): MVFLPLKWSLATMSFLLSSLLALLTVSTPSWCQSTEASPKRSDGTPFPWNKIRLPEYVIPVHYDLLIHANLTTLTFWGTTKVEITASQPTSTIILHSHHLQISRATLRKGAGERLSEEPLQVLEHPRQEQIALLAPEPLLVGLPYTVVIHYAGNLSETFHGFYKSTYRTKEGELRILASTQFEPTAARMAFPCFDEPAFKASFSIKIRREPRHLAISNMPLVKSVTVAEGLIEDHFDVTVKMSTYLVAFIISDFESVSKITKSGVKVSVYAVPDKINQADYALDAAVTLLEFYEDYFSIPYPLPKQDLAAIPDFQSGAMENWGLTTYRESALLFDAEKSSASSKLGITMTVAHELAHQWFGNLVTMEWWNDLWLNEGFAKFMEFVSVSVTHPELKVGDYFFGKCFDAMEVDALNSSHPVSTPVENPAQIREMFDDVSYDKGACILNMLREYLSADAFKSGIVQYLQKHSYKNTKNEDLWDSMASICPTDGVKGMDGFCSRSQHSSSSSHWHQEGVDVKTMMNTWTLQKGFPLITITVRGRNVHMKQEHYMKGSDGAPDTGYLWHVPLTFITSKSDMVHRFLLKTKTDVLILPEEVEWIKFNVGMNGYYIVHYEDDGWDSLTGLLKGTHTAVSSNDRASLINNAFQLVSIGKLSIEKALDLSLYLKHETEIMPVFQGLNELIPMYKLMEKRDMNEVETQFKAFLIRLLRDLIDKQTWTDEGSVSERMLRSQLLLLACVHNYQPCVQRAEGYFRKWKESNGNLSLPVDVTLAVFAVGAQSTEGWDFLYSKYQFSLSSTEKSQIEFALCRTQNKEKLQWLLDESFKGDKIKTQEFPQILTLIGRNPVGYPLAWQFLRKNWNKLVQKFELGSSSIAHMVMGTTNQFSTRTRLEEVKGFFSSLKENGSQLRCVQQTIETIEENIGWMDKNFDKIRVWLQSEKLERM

Activity change, negative = inhibition, inactive:
O=C(C[C@@H]1C=C[C@H](NC(=O)Nc2cccc(F)c2)[C@H](CO)O1)NCC1CCCCC1 59.7% [at 12 µM], C[C@@H]1CN([C@@H](C)CO)C(=O)c2cc(NS(=O)(=O)c3ccc(Cl)cc3)ccc2O[C@@H](C)CCCCO[C@@H]1CN(C)C 20.4%, CSc1cccc(NC(=O)CCCNC(=O)c2ccc(Cl)cc2)c1 9.95%, COc1ccc2c3c(n(C)c2c1)[C@H](CO)N(C)CC31CN(C(=O)c2cccnc2)C1 21.1%, C=CCn1nnnc1SCC(=O)Nc1cccc(C(F)(F)F)c1 9.34%, O=C(CSc1nnc2ccc(-c3ccc(F)cc3)nn12)N1CCCC1 1.64%, COc1ccc(CNCc2c(O)c(Cl)cc3c(C)c(C)c(=O)oc23)c(OC)c1 83.8% [at 5.6 µM], CCOC(=O)c1c(NC(=O)COC(=O)CCNS(=O)(=O)c2ccccc2)sc(C(=O)NC)c1C -4.58%, Cc1nc2cc(NC(=O)C3COc4ccccc4O3)ccc2s1 (stereo not given) -0.647%, CCOC(=O)N1CCc2c(sc(NC(=O)c3ccc(S(=O)(=O)N4CCCC4)cc3)c2C#N)C1 -2.67%, Cc1ccc(SC(C)C(=O)NCc2ccncc2)cc1 (stereo not given) 3.37%, CC(=O)N1CCCCN2[C@H](CO)[C@@H](c3ccc(-c4ccccc4)cc3)[C@H]2C1 32.8%, CCCCCn1c(=NC(=O)c2ccco2)c(C(=O)OCC)cc2c(=O)n3ccccc3nc21 -30.4%, COc1ccc(CN(C)C[C@H]2OCCCC[C@@H](C)Oc3ccc(NS(=O)(=O)c4cccs4)cc3C(=O)N([C@H](C)CO)C[C@@H]2C)cc1 42.7%, C[C@@H]1CN([C@H](C)CO)C(=O)c2cc(NC(=O)C3CC3)ccc2O[C@H]1CN(C)Cc1ccncc1 26.1% [at 2.6 µM]
